Screens: PubChem BioAssay, Broad Institute
IDE exosite inh: exo-site inhibitors of human IDE, primary screen, biochemical, fluorescence anisotropy, probe displacement; Insulin-degrading enzyme (Homo sapiens), P14735; purified IDE, FL-6b probe fluorescence polarization; stronger effect = lower value; hit rate 6.3% among 17,000; z-score at 20 µM;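 active means z-score of -3 or lower, meaning strong loss of probe binding signal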;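 further: His-tagged human IDE residues 42-1019 made in E. coli with 30 nM FL-6b probe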
Target sequence (P14735 42-1019 limits assumed): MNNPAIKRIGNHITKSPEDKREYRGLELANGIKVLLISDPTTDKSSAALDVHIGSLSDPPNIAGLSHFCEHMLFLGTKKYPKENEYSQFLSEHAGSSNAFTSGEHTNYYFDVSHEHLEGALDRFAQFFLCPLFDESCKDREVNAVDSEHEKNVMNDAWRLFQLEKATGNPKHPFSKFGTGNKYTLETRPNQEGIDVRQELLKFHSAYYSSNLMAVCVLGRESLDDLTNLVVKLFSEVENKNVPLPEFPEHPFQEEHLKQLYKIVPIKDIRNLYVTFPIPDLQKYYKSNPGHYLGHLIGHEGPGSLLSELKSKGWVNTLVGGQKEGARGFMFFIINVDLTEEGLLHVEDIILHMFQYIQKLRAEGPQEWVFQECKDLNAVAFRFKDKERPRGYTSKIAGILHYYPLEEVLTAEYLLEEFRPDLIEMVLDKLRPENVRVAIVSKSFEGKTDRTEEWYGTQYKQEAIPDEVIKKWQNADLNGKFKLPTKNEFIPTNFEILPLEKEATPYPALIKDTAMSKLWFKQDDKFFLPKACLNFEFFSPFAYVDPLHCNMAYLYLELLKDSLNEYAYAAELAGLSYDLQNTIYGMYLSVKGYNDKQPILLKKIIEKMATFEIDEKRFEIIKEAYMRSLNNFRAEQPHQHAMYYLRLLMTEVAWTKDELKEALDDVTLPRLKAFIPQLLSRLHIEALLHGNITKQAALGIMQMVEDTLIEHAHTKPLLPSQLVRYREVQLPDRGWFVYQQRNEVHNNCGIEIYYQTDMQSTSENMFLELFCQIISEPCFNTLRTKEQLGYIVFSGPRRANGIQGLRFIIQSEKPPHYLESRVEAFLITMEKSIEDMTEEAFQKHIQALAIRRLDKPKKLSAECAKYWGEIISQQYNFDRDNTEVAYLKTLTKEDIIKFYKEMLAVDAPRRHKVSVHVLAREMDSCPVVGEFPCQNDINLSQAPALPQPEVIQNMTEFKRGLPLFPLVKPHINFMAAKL
* = called active by the depositor. This excerpt belongs to a sample that is enriched for hits.

SMILES	IDE exosite inh
O=C(c1ccc(F)cc1)N1CC(=O)N2[C@@H](CO)[C@H](c3ccc(C#CCC4CCCC4)cc3)[C@@H]2C1	0.64
O=C(c1ccncc1)N1CC(=O)N2[C@H](CO)[C@@H](c3ccc(-c4cccnc4)cc3)[C@@H]2C1	0.55
CN(C[C@H]1N[C@@H](CO)[C@@H]1c1ccc(-c2cccc(F)c2)cc1)S(C)(=O)=O	5.8
O=C(c1cccnc1)N1CCCCN2[C@H](CO)[C@H](c3ccc(C#Cc4cccnc4)cc3)[C@@H]2C1	-4.3*
O=C(CN1CCOCC1)N1CCCCN2[C@@H](CO)[C@@H](c3ccc(Br)cc3)[C@@H]2C1	1.3
O=C(Cc1ccccn1)N1CC(=O)N2[C@H](C1)[C@@H](c1ccc(C#CC3CC3)cc1)[C@@H]2CO	-3.1*
COc1ccc(C#Cc2ccc([C@@H]3[C@H](CO)N4C(=O)CN(C(=O)c5ccc(F)cc5)C[C@@H]34)cc2)cc1	-1.2
CCN(C[C@@H]1N[C@@H](CO)[C@H]1c1ccc(-c2cccc(C#N)c2)cc1)C(C)=O	2.5
COc1ccc(C#Cc2ccc([C@@H]3[C@H](CO)N4CCCCN(C(=O)Nc5cccc(F)c5)C[C@@H]34)cc2)cc1	3.1
Cc1ccccc1-c1ccc([C@@H]2[C@H]3CN(C(=O)Nc4ccc(F)cc4)CCCCN3[C@H]2CO)cc1	-0.34
COc1ccc(C(=O)Nc2ccc3c(c2)C(=O)N(C)[C@H]2CC[C@@H](CC(=O)NCC4CC4)O[C@@H]2CO3)cc1	0.56
N#C[C@H]1N[C@@H](CO)[C@@H]1c1ccc(-c2ccccc2F)cc1	1.4
CN(C)C(=O)c1cccc(-c2cccc(-c3nc(C(=O)N4CCCCC4)cc4c3[C@@H](CCO)N([S@](=O)C(C)(C)C)C4)c2)c1	-0.86
COc1ccccc1-c1ccc(C2[C@H]3CNC[C@@H]2N3C(=O)Nc2ccccc2Cl)cc1 (some centres not stated)	-3.2*
CC(C)C#Cc1ccc([C@H]2[C@@H](CO)N3CCCCN(C(=O)NC(C)C)C[C@@H]23)cc1	1.8
O=C(c1ccncc1)N1CC(=O)N2[C@H](CO)[C@H](c3ccc(-c4ccccc4)cc3)[C@@H]2C1	2.2
COc1ccc(NC(=O)N2CC(=O)N3[C@H](CO)[C@H](c4ccc(/C=C/c5ccccc5)cc4)[C@@H]3C2)cc1	-1.2
CN(C)C(=O)c1ccc(-c2ccc(C3[C@@H]4CN(C(=O)c5cnccn5)C[C@H]3N4)cc2)cc1 (some centres not stated)	2.2
COc1ccc(-c2ccc([C@H]3[C@@H](CO)N4C(=O)CN(C(=O)NC(C)C)C[C@@H]34)cc2)cc1	1.3
CCCNC(=O)Nc1ccc2c(c1)OC[C@H](C)N(S(C)(=O)=O)C[C@H](C)[C@@H](OC)CN(C)C2=O	0.46
O=C(NC1CCCC1)N[C@@H]1C=C[C@H](CC(=O)N2CCOCC2)O[C@H]1CO	2.6
O=C(c1ccncc1)N1CCCCN2[C@H](C1)[C@@H](c1ccc(C#Cc3ccccn3)cc1)[C@@H]2CO	0.83
OC[C@H]1[C@@H](c2ccc(-c3ccccc3F)cc2)[C@H]2CN(Cc3cncnc3)CCCCN21	-3.2*
C[C@@H]1CC(=O)N[C@@H](c2ccccc2)C/C=C\C[C@H](c2ccc3c(c2)OCO3)NC1=O	0.4
COc1cccc(C#Cc2ccc([C@@H]3[C@H](C#N)N(C(=O)C4CCC4)[C@H]3CO)cc2)c1	4.2
SMILES	IDE exosite inh
COc1ccccc1-c1ccc([C@@H]2[C@@H](CO)N3CCCCN(C(=O)c4ccncc4)C[C@H]23)cc1	-0.66
COc1ccccc1-c1ccc([C@H]2[C@@H](CO)N3CCCCN(C(=O)c4cccnc4)C[C@H]23)cc1	-13*
C/C=C/c1ccc([C@H]2[C@@H](CO)N(C(=O)NC(C)C)[C@H]2CN(C)C(=O)CC)cc1	2.9
CCC(=O)N1C[C@@H](C)[C@@H](OC)CN(C)C(=O)c2cc(NC(=O)Nc3ccc(Cl)cc3)ccc2OC[C@@H]1C	0.051
CC(C)C#Cc1ccc([C@@H]2[C@H](CO)N3CCCCN(C(=O)NC(C)C)C[C@@H]23)cc1	-0.18
CO[C@H]1CN(C)C(=O)c2cc(NC(=O)c3cccc(F)c3)ccc2OC[C@@H](C)N(C)C[C@@H]1C	-0.45
Cc1cccc(-c2ccc([C@@H]3[C@H]4CN(S(=O)(=O)c5cn(C)cn5)CCCCN4[C@H]3CO)cc2)c1	-6.1*
O=C(Nc1ccc(F)cc1)N1CC(=O)N2[C@@H](CO)[C@@H](c3ccc(-c4ccccc4)cc3)[C@@H]2C1	-0.63
Cc1ccc(-c2ccc([C@@H]3[C@H]4CN(C(=O)Cc5ccccn5)CC(=O)N4[C@H]3CO)cc2)cc1	-0.8
O=C(C1CCC1)N1CC(=O)N2[C@H](C1)[C@@H](c1ccc(C#CCc3ccccc3)cc1)[C@@H]2CO	-0.42
O=C(c1ccncc1)N1CC(=O)N2[C@H](CO)[C@@H](c3ccc(-c4ccccc4F)cc3)[C@@H]2C1	-1.9
Cc1cccc(-c2ccc([C@@H]3[C@H](CO)N4C(=O)CN(C(=O)c5cnccn5)C[C@@H]34)cc2)c1	-11*
CN(C)C(=O)c1ccc(-c2ccc([C@@H]3[C@@H](CO)N4CCCCN(Cc5ccncc5)C[C@H]34)cc2)cc1	1.1
CC(C)C#Cc1ccc([C@@H]2[C@H](CO)N3CCCCN(C(=O)Nc4ccccc4)C[C@@H]23)cc1	3.2
COc1ccccc1-c1ccc([C@H]2[C@H](CO)N3CCCCN(C(=O)NC4CCCC4)C[C@@H]23)cc1	-12*
O=C(Nc1cc(F)ccc1F)N1CC(=O)N2[C@H](CO)[C@@H](c3ccc(-c4cccnc4)cc3)[C@H]2C1	1.9
Cc1cccc(-c2ccc([C@H]3[C@H](CO)N4C(=O)CN(C(=O)c5ccccc5)C[C@@H]34)cc2)c1	-7.4*
O=C(Cc1ccccn1)N1CC(=O)N2[C@@H](CO)[C@@H](c3ccc(-c4ccc(F)cc4)cc3)[C@@H]2C1	2.9
COc1cccc(C#Cc2ccc([C@H]3[C@H]4CN(C(C)=O)CC(=O)N4[C@H]3CO)cc2)c1	-7.9*
COc1ccc(NC(=O)N2CC(=O)N3[C@H](C2)[C@@H](c2ccc(Br)cc2)[C@@H]3CO)cc1	-0.63
O=C(NC1CCCCC1)N1CC(=O)N2[C@H](CO)[C@@H](c3ccc(/C=C/c4ccccc4)cc3)[C@@H]2C1	-3.6*
N#C[C@@H]1[C@H](c2ccccc2)[C@H](CO)N1C(=O)CCN1CCCCC1	0.92
O=C(c1ccncc1)N1CC(=O)N2[C@H](C1)[C@H](c1ccc(-c3ccccc3)cc1)[C@@H]2CO	1.3
N#C[C@H]1[C@@H](c2ccccc2-c2ccccc2)[C@@H](CO)N1C(=O)NC1CCCC1	0.26
CO[C@@H]1CN(C)C(=O)c2cc(NC(C)=O)ccc2OC[C@H](C)N(C(=O)Cc2ccccn2)C[C@H]1C	1.3
O=C(C1CCOCC1)N1CC(=O)N2[C@H](C1)[C@H](c1ccc(Br)cc1)[C@@H]2CO	3.1
O=C(Nc1cc(F)ccc1F)N1CC(=O)N2[C@H](C1)[C@@H](c1ccc(-c3cccnc3)cc1)[C@@H]2CO	-8.2*
O=C(c1cnccn1)N1CC(=O)N2[C@H](C1)[C@H](c1ccc(-c3ccccc3)cc1)[C@@H]2CO	0.43
OC[C@@H]1[C@@H](c2ccc(C#Cc3ccccc3F)cc2)[C@@H]2CN(Cc3cncnc3)CCCCN12	-6.3*
O=C(C1CCCC1)N1CC(=O)N2[C@H](C1)[C@H](c1ccc(C#CC3CCCC3)cc1)[C@@H]2CO	2.2
